Assay results as given in PMC10668032, “Altered binding affinity of SIX1-Q177R correlates with enhanced WNT5A and WNT pathway effector expression in Wilms tumor”.
The full ranking holds about 33,000 sequences; the median of “e-score” is about -0.05, and the highest 2% start at about 0.38. This is one part of a sample in which the highest values are shown more often than they occur.

target: T1, SIX1-Q177R homeodomain (human, UniProt Q15475 108-198, Q177R); test: universal protein binding microarray; Universal all-10-mer PBM (8x60K, AMADID 030236), 300 nM GST-tagged protein, Alexa Fluor 488 anti-GST; buffer, salt, pH and temperature not stated (as in Berger); high values mean tight binding; conditions: protein: ivt; tags: N-terminal GST; dsDNA, one strand shown
T1 sequence: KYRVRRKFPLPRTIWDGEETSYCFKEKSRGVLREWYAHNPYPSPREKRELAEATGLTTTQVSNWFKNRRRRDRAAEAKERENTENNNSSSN
Procedure, shortened: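 Duplicate protein binding microarrays (universal 'all 10-mer', 8×60K format) were incubated with GST-tagged homeodomains at 300 nM final concentration. Binding was quantified as 8-mer E-scores with the Universal PBM Analysis Suite.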

Sequence	binding signal [E-score]
GGGTCATA	0.237 ± 0.0329
CCCGATGA	0.16 ± 0.00231
ACCCGCCT	0.206 ± 0.00671
ATACCACG	0.216 ± 0.0275
CGACACAA	0.201 ± 0.104
ACCCCTTA	0.228 ± 0.014
AGGTGTGC	0.322 ± 0.019
CGACTAAC	0.192 ± 0.0385
CACCAGTC	0.2944 ± 0.00254
CCCCCGAC	0.272 ± 0.00679
ACGACACG	0.426 ± 0.0132
CGGTGCGC	0.221 ± 0.0195
ACCCCGGA	0.299 ± 0.00931
GACACCGC	0.487 ± 0.00552
ACTCCAGG	0.228 ± 0.00384
CCCGACAC	0.45 ± 0.0155
ACACTTTA	0.343 ± 0.037
AGAGTGTC	0.412 ± 0.00919
AGACACGA	0.369 ± 0.0153
GTGTGTGA	0.229 ± 0.0436
CACCCAAA	0.255 ± 0.0189
ACACCGCA	0.4797 ± 0.00463

Sequence	binding signal [E-score]
AAGGGGGT	0.293 ± 0.0313
CACCATTC	0.23 ± 0.0429
GCCCCGCC	0.175 ± 0.055
CACACCCG	0.423 ± 0.0208
CAATGGTG	0.299
TGTAGACA	0.2571 ± 0.000438
CCGGGTCG	0.248 ± 0.0288
CGGCGTCA	0.219 ± 0.00435
CCCCATGC	0.201 ± 0.0118
GGTTGCAC	0.183 ± 0.0188
GACACCCA	0.479 ± 0.00732
GACAGGGC	0.162 ± 0.0431
CCGGACAC	0.427 ± 0.0142
ACACCTGG	0.448 ± 0.00897
CGAGTCAC	0.196 ± 0.0324
ACCCGACC	0.223 ± 0.0107
GCACCACA	0.154 ± 0.00776
ACACTTTC	0.354 ± 0.0256
TGCACCCA	0.153 ± 0.0378
CCCCTACG	0.181 ± 0.00578
CACGTGTA	0.4 ± 0.0127
AGTGTTAG	0.394 ± 0.00412

Sequence	binding signal [E-score]
AACCCCGA	0.232 ± 0.0298
GGGGGTTA	0.293 ± 0.0288
CACAGACA	0.155 ± 0.0227
ATACCTCC	0.231 ± 0.0309
CAATACCC	0.218 ± 0.00416
CGTGTCTC	0.338 ± 0.00573
GAGATACC	0.225 ± 0.0222
GGGACACA	0.232 ± 0.0537
ATCGACCC	0.163 ± 0.0642
AGGGGTTA	0.21 ± 0.0107
AGTGTGAT	0.223 ± 0.0157
ACCCTTCC	0.161 ± 0.0416
AGACACCA	0.458 ± 0.0134
CACGTATA	0.2103 ± 0.000226
CCCCTTAC	0.245 ± 0.00846
CACCGTTA	0.24 ± 0.0265
AGTGACCC	0.234 ± 0.019
ACCTGACA	0.228 ± 0.0625
CGTGTATC	0.39 ± 0.00909
AGACTCGG	0.16 ± 0.0294
CGTGTCCA	0.4 ± 0.0263
AAACCCAG	0.219 ± 0.0117

Sequence	binding signal [E-score]
ACCATCAG	0.181 ± 0.0146
GGAGTACC	0.218 ± 0.0355
ACGTGTTA	0.352 ± 0.0237
CCGTGTAA	0.44 ± 0.0102
AGATACAC	0.424 ± 0.0151
GCACCCGC	0.227 ± 0.0318
ACGGGGTA	0.233 ± 0.00738
ACTCCCCA	0.163 ± 0.025
AAGTGTAT	0.317 ± 0.0537
AGGGTGTG	0.4 ± 0.015
GACTACAC	0.428 ± 0.0046
AGTGCACA	0.171 ± 0.00742
AAACCTGG	0.169 ± 0.0219
CACGCGAC	0.26 ± 0.00798
AACTCCGG	0.161 ± 0.0108
CACCCCGG	0.338 ± 0.0167
AAGGACAC	0.40482 ± 0.000361
GGAGTTAA	0.266 ± 0.0274
GATTACCC	0.175 ± 0.0203
GGGTCCAA	0.218 ± 0.025
AGCACCCT	0.172 ± 0.0259
